# Wnt bcat act = activators of Wnt/beta-catenin signaling; Wnt/beta-catenin reporter cell assay, activator, plate reader; 300,000 tested, 1.2% active; activation, % at 9.35 µM; in the data active = activation above about 30%, passing the limit was not always enough; inconclusive = no clear call, values can overlap the other calls;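 note: 0% = neutral control wells and 100% = positive control wells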
# FGF22 binding = FGF22 (human) thermal shift binding; recombinant FGF22 thermal shift, SYPRO orange fluorescence; percent of sucrose octasulfate shift, DMSO zero; activity (Tm shift, normalised), % at 9.99 µM; 340,000 tested, 1.5% active;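 active = mean Tm shift, scaled 0 neutral to 100 positive control, at about 1.3% or above, every replicate too, limit read from the data; inconclusive = no clear call, values can overlap the other calls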
# Target sequence (Q9HCT0 whole entry, looked up): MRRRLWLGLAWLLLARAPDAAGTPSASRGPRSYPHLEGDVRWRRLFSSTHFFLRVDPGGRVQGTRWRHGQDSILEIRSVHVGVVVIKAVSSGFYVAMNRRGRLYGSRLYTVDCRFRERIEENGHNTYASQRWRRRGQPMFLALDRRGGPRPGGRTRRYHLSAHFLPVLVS
# AF4-AF9 inh = MLL-AF4/AF9 protein interaction inhibition | P42568 | AlphaScreen, biotin-AF4 peptide binding to FLAG-AF9 | inhibition, % at 10 µM | 350,000 tested, 0.47% active | AID 651704;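 active = every replicate reaching a set inhibition limit, whatever the replicate mean, cut at about 25% in these data; inconclusive = mean inhibition reaches that limit but some replicates miss it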;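 note: 0% = plate neutral control median and 100% = total signal loss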
# MITF TRPM1 HTS = MITF TRPM1 promoter activation in melanoma cells. SK-MEL-5 TRPM1-promoter luciferase, 24 h; % of positive control, neutral wells = 0. activation, % at 12.5 µM. 300,000 tested, 0.75% active;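 active = mean activation of at least 80% with every replicate also reaching 80%; inconclusive = mean reaches 80% but some replicate falls short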;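 note: 0% = neutral control wells and 100% = parthenolide positive control wells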
# esBAF inh = blocks esBAF chromatin remodeling in mouse ES cells | Bmi1-luciferase knock-in reporter, 24 h; 100% = twice the neutral-well signal | reporter increase, % at 12.5 µM | 350,000 tested, 2% active; in the data active = activation above about 40%; inconclusive = no clear call, values can overlap the other calls;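 note: 0% = median of the plate's neutral control wells and 100% = double that signal; a rise in the Bmi1 reporter signal indicates esBAF inhibition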
# SMARCA2 activ = increases SMARCA2 function in MMTV reporter cells; MG213 cells, MMTV-luciferase reporter, dexamethasone, overnight; activation, % at 9.1 µM; 370,000 tested, 1% active; in the data active = activation above about 7.8%;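 note: 0% = vehicle wells and 100% = reference activator wells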
# An asterisk follows results filed as active; ? = inconclusive; . = no result given. A selection: hits, their analogues and other compounds. The true share with any hit is near 4.3%.
SMILES,Wnt bcat act,FGF22 binding,AF4-AF9 inh,MITF TRPM1 HTS,esBAF inh,SMARCA2 activ
CCC(=O)Nc1ccc2c(c1)OC[C@H](C)N(Cc1cncnc1)C[C@H](C)[C@@H](OC)CN(C)C2=O,.,0,-1,.,.,.
COc1ccc(NC(=O)Nc2ccc3c(c2)C(=O)N([C@H](C)CO)C[C@@H](C)[C@@H](CN(C)C(=O)Cc2ccccc2)OCCCC[C@H](C)O3)cc1,.,-1,3,.,-1,.
Cc1nn(-c2ccccc2)c2sc(C(=O)NC3CC3)cc12,.,.,.,.,47*,3
CCOc1ccc(-c2nnc(-c3cccs3)o2)cc1,31*,.,.,19,-43,3
Cc1cccc(NC(=O)Nc2ccccc2)n1,13,0,1,12,22,1
O=c1c2ccccc2nnn1CSc1nc2ccccc2c(=O)n1CCCO,-3,0,-1,8,-5,-4
CC1=NN(c2ccccc2)C(=O)C1C=Nc1ccc(N(C)C)cc1 (stereo unspecified),-1,-1,31*,.,.,-4
COc1ccc2c(c1)CCC1C2=NN(/C(C)=C\C(C)=O)C1c1ccc(F)cc1 (stereo unspecified),52*,0,4,27,.,5
Cc1c(N2C(=O)/C(=C\C3CC=CCC3)SC2=S)c(=O)n(-c2ccccc2)n1C (stereo unspecified),-2,0,-4,8,44*,1
C[C@H](CO)N1C[C@H](C)[C@@H](CN(C)C(=O)Nc2ccccc2)OCCCC[C@H](C)Oc2ccc(NC(=O)Nc3ccccc3)cc2C1=O,.,0,-5,.,15,.
COc1cccc(OC)c1C(=O)O/N=C(\N)c1ccncc1,2,0,.,.,.,-3
C[C@H]1CN([C@@H](C)CO)S(=O)(=O)c2ccc(C#Cc3ccncc3)cc2O[C@H]1CN(C)C,.,0,-2,.,1,.
CC(C)OC(=O)c1cc2ccccc2[nH]1,9,.,.,49,66*,1
CCOC(=O)c1c(C)[nH]c(C(=O)O)c1C,.,.,.,15,-4,0
CN(C)S(=O)(=O)n1cnc([C@H]2c3c(ncn3Cc3ccccc3)C[C@H]3COC(=O)[C@@H]32)c1,0,0,-18,-8,-1,1
O=C(Nc1ccc(Cl)cc1Cl)NC1CCCC1,7,0,-2,11,18,3
Cc1ccc(S(=O)(=O)N(C)C[C@H]2OCCCC[C@@H](C)Oc3ccc(NS(=O)(=O)c4ccccc4)cc3C(=O)N([C@@H](C)CO)C[C@@H]2C)cc1,.,1,-1,.,-1,.
CCCN(C)C[C@H]1Oc2cc(-c3ccc(C#N)cc3)ccc2S(=O)(=O)N([C@@H](C)CO)C[C@H]1C,.,0,-1,.,0,.
O=C(O)c1ccc(NC2=C/C(=N/S(=O)(=O)c3cccs3)c3ccccc3C2=O)cc1,-6,0,13,.,-6,-6
CC(=O)c1c(C)[nH]c(C(=O)Nc2ccc(Cl)cc2F)c1C,20,0,2,75,28,1
Cc1ccc(S(=O)(=O)Nc2ccc3c(c2)C(=O)N([C@H](C)CO)C[C@H](C)[C@@H](CN(C)S(=O)(=O)c2ccc(C)cc2)O3)cc1,.,-1,0,.,3,.
O=C(Nc1ccc2oc(-c3cccc(F)c3)nc2c1)c1ccccc1F,7,0,-73,60,.,2
Cc1ccc(-n2nc3ccc(NC(=O)/C=C/c4ccco4)cc3n2)cc1,58*,0,-7,9,.,-2
COc1c(Cl)cc(C(=O)Nc2cccnc2)cc1Cl,0,0,-6,.,6,-3
N#C[C@@H]1[C@@H](c2ccc(-c3ccncc3)cc2)[C@@H](CO)N1C(=O)CN1CCOCC1,.,0,-1,.,3,.
SMILES,Wnt bcat act,FGF22 binding,AF4-AF9 inh,MITF TRPM1 HTS,esBAF inh,SMARCA2 activ
O=[N+]([O-])c1ccccc1C=CC=NN=Cc1ccccc1O,71*,0,0,31,.,-1
Cc1nn2c(-c3ccncc3)nnc2c2ccccc12,.,.,.,15,.,1
O=C(Nc1ccc(Cl)cn1)Nc1ccccc1F,39*,.,.,.,35,4
COCCSc1nc(N)c(NC(=O)c2ccc(OC)cc2)c(=O)[nH]1,-1,43*,-2,14,.,-1
Cc1ccc(S(=O)(=O)N(C)C[C@@H]2OCCCC[C@@H](C)Oc3ccc(NC(=O)Nc4c(C)noc4C)cc3C(=O)N([C@@H](C)CO)C[C@H]2C)cc1,.,0,3,.,-4,.
O=[N+]([O-])c1ccccc1C=NNc1ccccc1,35*,0,0,27,91*,7
C[C@H](CO)N1C[C@H](C)[C@H](CN(C)C(=O)Nc2cccc3ccccc23)OCCCC[C@H](C)Oc2ccc(NC(=O)C3CCCCC3)cc2C1=O,.,-1,-5,.,28,.
Cc1ccc(S(=O)(=O)N[C@H]2C=C[C@@H](CC(=O)N3CCC(Cc4ccccc4)CC3)O[C@H]2CO)cc1,.,0,4,.,-24,.
N#C/C(=C/c1ccc(N2CCCCCC2)o1)c1cccc(F)c1,.,.,.,86*,30,0
NS(=O)(=O)c1ccc(N/C=C/C(=O)c2ccc(Br)cc2)cc1,14,0,1,16,.,1
CCCCCC(=O)Nc1nc(C)c(-c2csc(Nc3cc(OC)ccc3OC)n2)s1,-1,44*,6,6,-1,1
O=C(Nc1ccc(S(=O)(=O)N2CCCC2)cc1)c1cncc(Br)c1,-3,0,-2,15,-5,2
COc1cccc(CNC(=O)C[C@H]2C=C[C@H](NC(=O)C3CCC3)[C@@H](CO)O2)c1,.,.,.,.,-1,.
CC(=O)c1c(C)[nH]c(C(=O)COC(=O)c2cccnc2Cl)c1C,16,0,5,26,52*,-2
COC(=O)CSc1nc2cc(C)ccc2cc1C#N,80*,.,.,75,31,6
Cc1[nH]c2ccc(F)cc2c1CCN1C(=O)OC(C)(C)C1(C)O (stereo unspecified),39*,0,-17,9,-3,-2
CC(C)c1cn([C@H]2C[C@@H]3O[C@@H](CO)CC[C@@H]3O[C@@H]2CCc2ccc(C#CC3(O)CCCC3)cc2)nn1,.,.,-1,.,.,.
COc1cccc(C(=O)CN2CCN(S(=O)(=O)c3cccc([N+](=O)[O-])c3)CC2)c1,-2,43*,-2,6,.,1
O=C(c1ccc(CSc2ccccc2)cc1)N1CCN(c2ccccc2)CC1,-1,43*,-1,-2,-1,1
COc1ccc(NC(=O)Nc2ccc3c(c2)C(=O)N([C@@H](C)CO)C[C@H](C)[C@H](CN(C)C(=O)Nc2ccc(F)cc2)OCCCC[C@H](C)O3)cc1,.,0,1,.,-6,.
CCC(=O)N1CC2(CCN(Cc3ccc(Cl)cc3)CC2)c2c([nH]c3cc(OC)ccc23)[C@@H]1CO,.,.,26*,.,.,.
